From PubChem
Beta cell apopt – beta cell apoptosis inhibition | INS-1E cytokine-induced death, ATP luminescence, 48 h; percent of positive-control rescue, neutral wells zero | protection from apoptosis, % (concentration not given with the values) | 300,000 tested, 0.8% active;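 active = Every replicate reaches about 75%, or at least half do and their mean reaches it too, limit read from the data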;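 also: 0% = cytokine-treated negative control wells and 100% = positive control rescue; higher means more ATP so stronger rescue from cytokine killing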
CSC inhib – blocks cancer stem cells | inhibition, % at 7.5 µM | 300,000 tested, 1.1% active | cancer stem cell-like cells viability, luminescence; in the data active = inhibition above about 75%; tested in HMLE shEcad cells
Mdm2-MdmX inh – inhibitors of human Mdm2/MdmX interaction | O15151+Q00987 | SaOS-2 split-luciferase Mdm2/MdmX complementation, luminescence | inhibition, % at 8 µM | 330,000 tested, 3% active | AID 485346;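 active = inhibition of at least 50% at 8 µM in the primary screen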
Target sequence (O15151 whole entry, looked up): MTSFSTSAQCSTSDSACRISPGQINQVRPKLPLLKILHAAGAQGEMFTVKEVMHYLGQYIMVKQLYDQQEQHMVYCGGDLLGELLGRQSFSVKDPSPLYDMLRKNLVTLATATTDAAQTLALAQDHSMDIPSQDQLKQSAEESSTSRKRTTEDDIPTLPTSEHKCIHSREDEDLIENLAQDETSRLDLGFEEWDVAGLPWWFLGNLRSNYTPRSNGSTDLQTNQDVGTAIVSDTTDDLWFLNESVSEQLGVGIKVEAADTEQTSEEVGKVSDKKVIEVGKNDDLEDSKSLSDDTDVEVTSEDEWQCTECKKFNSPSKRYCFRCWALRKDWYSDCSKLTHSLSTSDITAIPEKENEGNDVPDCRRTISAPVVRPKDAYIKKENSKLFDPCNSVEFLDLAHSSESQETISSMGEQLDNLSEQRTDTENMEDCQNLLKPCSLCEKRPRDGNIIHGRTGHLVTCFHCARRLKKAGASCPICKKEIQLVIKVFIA
Target sequence (Q00987 whole entry, looked up): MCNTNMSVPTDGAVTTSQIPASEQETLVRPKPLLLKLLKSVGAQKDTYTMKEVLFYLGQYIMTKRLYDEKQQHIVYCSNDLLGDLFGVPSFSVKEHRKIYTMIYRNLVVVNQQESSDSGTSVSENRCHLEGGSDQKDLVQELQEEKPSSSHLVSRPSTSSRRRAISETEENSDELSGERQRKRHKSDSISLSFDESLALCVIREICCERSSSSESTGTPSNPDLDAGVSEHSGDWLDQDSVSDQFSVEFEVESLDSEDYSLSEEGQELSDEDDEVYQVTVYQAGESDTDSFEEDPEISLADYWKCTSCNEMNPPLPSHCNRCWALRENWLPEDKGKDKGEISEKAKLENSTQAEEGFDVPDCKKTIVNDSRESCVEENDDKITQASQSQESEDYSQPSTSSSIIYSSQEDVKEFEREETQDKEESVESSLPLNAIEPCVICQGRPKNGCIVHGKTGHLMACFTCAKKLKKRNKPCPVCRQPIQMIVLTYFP
MPTP block – inhibitors of mitochondrial permeability transition pore | isolated mouse mitochondria, Ca2+ swelling absorbance, 30 min | inhibition, % at 10 µM | 360,000 tested, 1.4% active;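 active = inhibition of 50% or more, scaled per plate between neutral and stimulator controls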;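 also: 0% = DMSO wells given calcium and 100% = 1 mM EGTA wells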
Calb FLC – affects C. albicans growth with fluconazole | C. albicans CaCi-2 (fluconazole-resistant clinical isolate) + fluconazole, Alamar Blue growth, 48 h | growth inhibition, % (concentration not given with the values) | 300,000 tested, 0.57% active | AID 1979;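 active = growth inhibition above about 58% in most replicates, limit read from the data, passing the limit was not always enough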;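 also: all wells also contain fluconazole at 8 µg/ml as a sub-toxic cotreatment; 0% = median of DMSO wells and 100% = median of geldanamycin control wells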
MPTP counter – Rhodamine 123 counter-screen of mitochondrial pore hits. shares compounds with MPTP block. isolated mitochondria, membrane potential, Rhodamine 123 fluorescence. inhibition, % at 10 µM. 5,000 tested, 78% active. AID 624504; in the data active = inhibition above about 22%;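 also: 0% = DMSO vehicle and 100% = positive control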
MPTP abs DR – MPTP inhibition, dose response swelling confirmation | shares compounds with MPTP block | isolated mitochondria swelling, absorbance | IC50, µM | 780 tested, 58% active; in the data active = IC50 below about 20 µM
MPTP counter DR – counter-screen for mitochondrial permeability transition pore inhibitors, dose response | shares compounds with MPTP block | isolated mitochondria counterscreen, fluorescence read-out | IC50, µM | 780 tested, 49% active | AID 651564; in the data active = IC50 below about 80 µM
* hit, by the source's call. Only some compounds are listed: those with a hit (about 4.8% of all), similar ones and a draw of the others.

Screening Fc1ccc(NC(=S)NCCc2ccccc2)c(F)c1F returned Beta cell apopt -1, CSC inhib 14, Mdm2-MdmX inh 4, MPTP block 77*, Calb FLC -10 and MPTP counter 92*.
For CCn1c(SCC(=O)Nc2c(C#N)cnn2-c2ccccc2)nnc1-c1cccs1 the results were Beta cell apopt 1, CSC inhib -3, Mdm2-MdmX inh 16, MPTP block 2 and Calb FLC -5.
`Cc1ccc(-c2nc(N)c3c(-c4ccc(C)cc4)nn(C(C)(C)C)c3n2)cc1` gave Beta cell apopt -1, CSC inhib -7, Mdm2-MdmX inh 9, MPTP block 1 and Calb FLC -5.
Screening O=C(NCc1ccc(F)cc1)c1cc(C2CCCN(C(=O)c3ccc4c(c3)CCO4)C2)on1 (stereo not given) returned MPTP block 0.
CC(C)(C)c1ccc(C(=O)N2CCN(c3nc4ccccc4o3)CC2)cc1 was read as Beta cell apopt 35, Mdm2-MdmX inh 40, MPTP block 52*, Calb FLC -5 and MPTP counter 44*.
Screening CC(=O)N1CCN(C(=S)c2ccc([N+](=O)[O-])cc2)CC1 returned Beta cell apopt 0, CSC inhib -3, Mdm2-MdmX inh 22, MPTP block 119*, Calb FLC 3, MPTP counter 0, MPTP abs DR >100 and MPTP counter DR >80.
Oc1ccccc1C1SC(c2ccccc2O)SC(c2ccccc2O)S1 (stereo not given) was read as MPTP block 9.
Screening O=C(Nc1ccc(F)cc1)Nc1csc2ccccc12 returned Beta cell apopt 23, CSC inhib 11, Mdm2-MdmX inh 28, MPTP block 75*, Calb FLC 8 and MPTP counter 91*.
`Cc1csc2c(N3CCN(C(=S)Nc4ccc(C(F)(F)F)cc4)CC3)ncnc12` gave Beta cell apopt -4, CSC inhib 20, Mdm2-MdmX inh 28, MPTP block 97*, Calb FLC -3 and MPTP counter 92*.
`Oc1cccc(NC(=S)N=Nc2c(O)[nH]c3ccccc23)c1` gave Beta cell apopt -5, CSC inhib 9, Mdm2-MdmX inh 10, MPTP block 4 and Calb FLC 5.
S=C(Nc1ccccc1)Nc1cccc(Br)c1 was read as Beta cell apopt -3, Mdm2-MdmX inh -18, MPTP block 90*, Calb FLC 1 and MPTP counter 102*.
Screening Cc1ccc(Nc2cc(C)c3c(O)cccc3n2)cc1C returned Beta cell apopt 23, CSC inhib 40, Mdm2-MdmX inh -44, MPTP block 72*, Calb FLC 0 and MPTP counter 54*.
`O=CN1CCN(c2c([N+](=O)[O-])c(=O)oc3ccccc23)CC1` gave Beta cell apopt 1, CSC inhib -10, Mdm2-MdmX inh 7, MPTP block 1 and Calb FLC -2.
`Cc1cc(N=Nc2ccccc2C(=O)O)c(C)c(C)c1O` gave Beta cell apopt 12, CSC inhib -2, Mdm2-MdmX inh -8, MPTP block 56*, Calb FLC 7 and MPTP counter 36*.
`COc1ccc(NC(=O)c2ccc(COc3ccccc3)o2)c(OC)c1` gave Beta cell apopt -2, CSC inhib 10, Mdm2-MdmX inh 10, MPTP block 0 and Calb FLC 15.
O=C(NCc1ccco1)c1ccccc1NS(=O)(=O)c1cccs1 was read as Beta cell apopt 3, CSC inhib 3, Mdm2-MdmX inh 4, MPTP block -2 and Calb FLC 56.
For Cc1ccc(Oc2ccc(C(=O)NCc3ccncc3)cc2)cc1 the results were MPTP block 88*, Calb FLC 20 and MPTP counter 75*.
For O=C(Nc1ccc(Cl)cc1)OCc1cn(-c2ccc(Cl)cc2)nn1 the results were Beta cell apopt 1, CSC inhib 7, Mdm2-MdmX inh -16, MPTP block 85*, Calb FLC -1 and MPTP counter 83*.
Screening Cc1cccc(-n2c(O)c(C=Nc3ccc4c(c3)OCO4)c3ccccc3c2=O)n1 returned Beta cell apopt 5, CSC inhib 2, Mdm2-MdmX inh 28, MPTP block -1 and Calb FLC -1.
For Cc1ccc2nc(C(C)(C)C)c(Cc3cccc(Cl)c3)n2c1 the results were MPTP block -2.
`Cc1cc(=O)[nH]c(N=N/C(=N/Nc2ccc(O)cc2)c2ccccc2)n1` gave Beta cell apopt 11, CSC inhib -11, Mdm2-MdmX inh -1, MPTP block 20 and Calb FLC -8.
For CS(=O)(=O)c1ccccc1C(=O)Nc1ccc(-c2nc3ccccc3[nH]2)cc1 the results were Beta cell apopt -3, CSC inhib -3, Mdm2-MdmX inh -58, MPTP block -1 and Calb FLC -3.
CC[n+]1ccc(/C=C/c2ccc(N(C)C)cc2)c2ccccc21 was read as MPTP block 119* and MPTP counter 68*.
`CCSC1=NSC2=NC(=O)/C(=C\c3coc4ccccc4c3=O)C(=N)N12` gave Beta cell apopt -1, CSC inhib 12, MPTP block 101* and MPTP counter 74*.
Screening COc1ccc(N2CC(C(=O)N3CCN(C(=O)c4ccco4)CC3)CC2=O)cc1 (stereo not given) returned Beta cell apopt -5, Mdm2-MdmX inh 13, MPTP block -1 and Calb FLC 4.
For CCOC(=O)c1cc(-c2ccccc2)sc1NC(=O)CC the results were Beta cell apopt -4, CSC inhib 7, Mdm2-MdmX inh 12, MPTP block 0 and Calb FLC -3.
`COc1cc(C(=O)Nc2nc(C)cc(C)n2)cc(OC)c1OC` gave Beta cell apopt 5, CSC inhib 9, Mdm2-MdmX inh 5, MPTP block 0 and Calb FLC -2.
For O=C(/C=C/c1ccc(O)c(O)c1)c1ccccc1O the results were Beta cell apopt -3, CSC inhib 44, Mdm2-MdmX inh -74, MPTP block 73*, Calb FLC -11 and MPTP counter 63*.
For CC(=NNC(=S)Nc1ccccc1)c1ccccn1 the results were MPTP block 1.
Screening O=C(NCc1csc2ccc(Cl)cc12)Nc1ccccc1 returned Beta cell apopt 0, CSC inhib 26, Mdm2-MdmX inh 21, MPTP block 85*, Calb FLC 17 and MPTP counter 75*.
